PfHsp90 yeast 2 – growth inhibition of PfHsp90-expressing yeast, primary screen, antimalarial PfHsp90 inhibitor project, S. cerevisiae, BacTiter-Glo luminescence, single point, set 2; hit rate 0.32% among 310,000; inhibition, % at 9.4 µM; BacTiter-Glo ATP, 48 h; yeast lacking PDR1 and PDR3 efflux regulators;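 active = every replicate shows inhibition above about 80%, whatever the replicate mean, limit read from the data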
tim23-1 inh – growth inhibitors of tim23-1 mutant yeast, primary screen, luminescence, uHTS | S. cerevisiae tim23-1 growth, BacTiter-Glo luminescence, 24 h | inhibition, % at 20 µM | hit rate 1.3% among 330,000;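 active = growth inhibition of the mutant yeast at or above 50%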;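 note: temperature-sensitive mutant grown at 25 °C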
SUMO Mot1 rescue – yeast Mot1-301 growth rescue at high temperature, primary screen, SUMOylation pathway inhibitor project, S. cerevisiae, ATP luminescence, 38.5C; AID 2716, 2010; hit rate 1% among 320,000; S. cerevisiae Mot1-301 growth rescue; percent above DMSO median, 100 means doubled; growth rescue, % at 18.8 µM;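 active = every valid replicate shows activation above 250% relative to neutral control wells; inactive = the rest, any valid replicate at or below 250%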
tim10-1 inh – growth inhibitors of tim10-1 mutant yeast, primary screen, luminescence, uHTS; inhibition, % at 20 µM; S. cerevisiae tim10-1 ts strain growth, BacTiter-Glo, 24 h; AID 463190, 2010; hit rate 2.2% among 330,000;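 active = inhibition of at least 40%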;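 note: mutant grown at 25 °C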
TIM10 inh – growth inhibitors of isogenic TIM10 control yeast, primary screen, counter-screen for tim10-1 yeast inhibitor project, luminescence, uHTS | S. cerevisiae TIM10 strain growth, BacTiter-Glo luminescence, 24 h | inhibition, % at 10 µM | hit rate 1.4% among 330,000 | AID 463195, 2010;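 active = inhibition of 40% or more at the single tested concentration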;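 note: wild-type TIM10 isogenic control strain grown at permissive 25 °C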
tim23-1 conf – tim23-1 mutant yeast growth inhibitors, confirmation, luminescence, single concentration; shares compounds with tim23-1 inh; AID 463218, 2010; inhibition, % at 20 µM; hit rate 83% among 4,400; S. cerevisiae tim23-1 growth, BacTiter-Glo luminescence, 24 h;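 active = inhibition above about 39% in either of two replicate wells at 20 µM, limit read from the data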;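 note: temperature-sensitive tim23-1 mutant grown at 25 °C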
Each line names hits and unclear results; the compound was inactive in the other large screens (follow-up assays come after a bar, where shown). The list is not random: actives were taken first. Their share in the collection is about 4.4%.

CN(C)c1cccc(C(=O)Nc2nc3ccccc3[nH]2)c1	none
Cn1cncc1C#Cc1c(C=O)n(C)c2ccccc12	tim23-1 inh 67 | tim23-1 conf 62
O=C(c1ccco1)N1CCN(C(=S)NCc2ccc(F)cc2)CC1	none
CCN(Cc1ccccc1)C(=O)c1ccc(C)c(S(=O)(=O)N2CCCCC2)c1	tim23-1 inh 50 | tim23-1 conf inactive
COc1cc(/C=C(\C#N)c2nc3ccccc3[nH]2)ccc1Oc1ccc([N+](=O)[O-])cn1	tim23-1 inh 58 | tim23-1 conf inactive
O=C(O)c1ccc(Cl)cc1Nc1nc2cc(Cl)ccc2o1	none (no result: tim23-1 inh, tim10-1 inh, TIM10 inh)
CCc1ccc(CCC(=O)Nc2ccc(Cl)cc2)o1	none
O=C1NC(=Nc2ccccc2Cl)S/C1=C\c1cccc([N+](=O)[O-])c1	PfHsp90 yeast 2 inconclusive, tim23-1 inh 55 | tim23-1 conf 63
C#C[C@]1(O)CC[C@H]2[C@@H]3CCC4=Cc5oncc5C[C@]4(C)[C@H]3CC[C@@]21C	tim23-1 inh 50.1 | tim23-1 conf 49.5
COc1ccccc1CN1C(=O)CN(C2CCCCCC2)C(=O)C1c1ccc(F)cc1 (stereo unspecified)	none
Cc1ccc(C(=O)N(CCc2ccccc2)Cc2ccccc2)cc1S(=O)(=O)N1CCCCC1	none
COc1cccc(C=NNc2nc3ccccc3s2)c1OC	none (no result: tim23-1 inh, SUMO Mot1 rescue, tim10-1 inh, TIM10 inh)
Cc1ccc(-c2nc(CNC(=O)c3cc(C)on3)cs2)cc1	tim23-1 inh 53 | tim23-1 conf 41
COc1ccc2c(=O)c3c(=O)n(Cc4ccco4)c(-c4ccc(C)cc4)nc3oc2c1	tim23-1 inh 57.2 | tim23-1 conf 45.9
O=C(Oc1ccc(=O)n(-c2ccccc2)n1)c1ccc(Cl)cc1	tim23-1 inh 60 | tim23-1 conf 43
CN(CCc1ccccc1)C(=O)c1ccc(NC(=O)Cc2cccc(NC(=O)C3CCN(C(=O)c4ccccc4)CC3)c2)cc1	none (no result: tim23-1 inh, SUMO Mot1 rescue, tim10-1 inh, TIM10 inh)
CCCCCN(C(=O)CCC(=O)OCc1cccc(C(F)(F)F)c1)c1c(N)n(CCCC)c(=O)[nH]c1=O	none
O=C(Cc1ccccc1)c1ccc(Cl)cc1	none
O=C(c1ccc([N+](=O)[O-])o1)N1CCCCCC1	none
COCCNc1oc(-c2ccccc2Cl)nc1S(=O)(=O)c1ccc(C)cc1	none (no result: PfHsp90 yeast 2)
CCN1C(=O)/C(=C/c2nc3ccccc3c(=O)n2-c2ccc(C)cc2)c2ccccc21	tim23-1 inh 52 | tim23-1 conf 41
Cc1ccc2c(c1)COc1c3ccc(C(=O)N[C@@H](C)CO)cc3nn1-2	none
COc1ccc(/C=N/NC(=O)NC23CC4CC(CC(C4)C2)C3)c(OC)c1	tim23-1 inh 55 | tim23-1 conf 45
CCc1ccc(/C=C(\C)C(=O)c2c(C)cc(C)[nH]c2=O)cc1	none
Cn1ccc(C(=O)NC(=S)Nc2ccc([N+](=O)[O-])cc2O)n1	none
Cn1c(C=O)c(-c2ccc3c(c2)OCCO3)c2ccccc21	tim23-1 inh 53 | tim23-1 conf 53
COc1ccc(OCC(=O)Nc2ccc3c(c2)CCC3)cc1	tim23-1 inh 66.3 | tim23-1 conf 57.5
CCN(CC)c1ccc(NC(=O)c2ccccn2)cc1S(=O)(=O)Nc1ccccc1OC	none (no result: SUMO Mot1 rescue)
CCOCC(=O)Nc1cc(C(=O)Nc2ccc(F)cc2)ccc1Cl	none (no result: PfHsp90 yeast 2)
Cc1cc(C(=O)NCc2ccccc2)no1	none
CCN(CC(=O)NCc1ccc(Cl)cc1)C(=O)c1cc(S(=O)(=O)N2CCOCC2)ccc1C	none
O=C(c1cc(-c2ccc(O)cc2)on1)N1CCc2ccccc2C1	tim23-1 inh 72 | tim23-1 conf 56
N#C/C(=C\c1ccc(O)cc1)C(=O)NCc1ccccc1	none
NC(=O)c1ccccc1OCC(=O)Nc1ccc2c(c1)OCCO2	none (no result: SUMO Mot1 rescue)
COc1ccc(C(=O)/C=C/c2ccc(OC)c(O)c2)c(F)c1	none
O=C1c2ccccc2[C@@H]2C[C@H]3O[C@H]3CCN12	none (no result: SUMO Mot1 rescue)
CSc1ccc(S(=O)(=O)NC2CCCCCC2)cc1	tim23-1 inh 53 | tim23-1 conf 48
O=[N+]([O-])c1ccc(CNc2cccc(Cl)c2)s1	tim23-1 inh 57 | tim23-1 conf 56
O=C(c1ccc(F)cc1)N(C(=O)c1ccc(F)cc1)c1ncccn1	tim23-1 inh 55 | tim23-1 conf 47
c1ccc2[nH]c(CSc3nc4ccccc4o3)nc2c1	tim23-1 inh 54 | tim23-1 conf 55
CC(=Nc1cccc(O)c1)c1sc2ccccc2c1O	tim23-1 inh 63.3 | tim23-1 conf 62.5
Oc1ccccc1/C=N/NC(=S)NC1CC2CC1C1C=CCC21 (stereo unspecified)	tim23-1 inh 74 | tim23-1 conf 49
Cc1cc(C)c(C(CC(=O)c2cccs2)C(C#N)C#N)c(C)c1 (stereo unspecified)	tim23-1 inh 52.2, SUMO Mot1 rescue 477.3 | tim23-1 conf inactive
Cc1ccc(C)c(OCC(O)CN2CCc3ccccc3C2)c1C (stereo unspecified)	none
CC(CCc1ccccc1)NC(=O)CCCn1ncn2c(cc3occc32)c1=O (stereo unspecified)	none
CCc1ccc(C2NC(=O)c3ccccc3O2)cc1 (stereo unspecified)	tim23-1 inh 52 | tim23-1 conf inactive
COCCn1c(C)cc(C(=O)COC(=O)c2ccc([N+](=O)[O-])o2)c1C	tim23-1 inh 52 | tim23-1 conf 59
Cc1cc(C)c(C#N)c(Cl)n1	none
N/C(Cc1ccc(Cl)c(Cl)c1)=N\OC(=O)c1ccc(Br)o1	PfHsp90 yeast 2 95, tim23-1 inh 77 | tim23-1 conf 80
O=C(c1cc(C(=O)N2CCOCC2)c2nc3ccccc3n2c1)c1cc(Cl)cc(Cl)c1O	none
Cc1ccccc1OCc1nc2ccccc2c(=O)n1NC(=O)c1ccco1	tim23-1 inh 53 | tim23-1 conf inactive
Cc1ccccc1OCCSc1nc2ccccc2n1CCC(=O)O	none
CCCCc1nc2cc(C(=O)NC3CCOC(C)(C)C3)ccc2o1 (stereo unspecified)	none
COc1ccccc1NC(=S)NCCSc1ccc(Cl)cc1	tim23-1 inh 54 | tim23-1 conf 50
C/C(=C\C(=O)c1ncc(C(F)(F)F)cc1Cl)N(C)C	none (no result: PfHsp90 yeast 2)
COc1cc(CNc2ccc(O)cc2)cc(Br)c1OCc1ccccc1	tim23-1 inh 50 | tim23-1 conf 55
CCc1ccc(N(CC(=O)NC(C)(C)C)C(=O)CCC(=O)Nc2ccccn2)cc1	none
Oc1ccc(-c2nc3ccccc3s2)cc1	tim23-1 inh 69 | tim23-1 conf 64
Cc1ccccc1NC(=S)N(Cc1cccs1)C1CCCCC1	tim23-1 inh 51.2 | tim23-1 conf 39.0
CCCC(=O)n1nc(-c2ccco2)nc1SCc1ccccc1	tim23-1 inh 54 | tim23-1 conf 52
COc1ccc(NC(=S)NCCSc2ccc(Cl)cc2)c(OC)c1	tim23-1 inh 50 | tim23-1 conf 42
CN(c1ccccc1)c1cc(Br)nc(Br)c1	none
Clc1cccc(CSc2nnc(-c3ccccn3)n2Cc2ccco2)c1	tim23-1 inh 52 (no result: PfHsp90 yeast 2) | tim23-1 conf 57

From PubChem BioAssay
